From PubChem
In the library only some 2.1% were active in any assay of this set; here they are far more common.
ID4 binder: binders of human ID4 protein; 31,000 tested, 1.2% active; AID 624137; small molecule microarray, Flag-ID4 binding, fluorescence F/B; P47928; calls only; call rule not given here;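 also: a binder raises fluorescence above local background on the spot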
Target sequence (P47928 whole entry, looked up): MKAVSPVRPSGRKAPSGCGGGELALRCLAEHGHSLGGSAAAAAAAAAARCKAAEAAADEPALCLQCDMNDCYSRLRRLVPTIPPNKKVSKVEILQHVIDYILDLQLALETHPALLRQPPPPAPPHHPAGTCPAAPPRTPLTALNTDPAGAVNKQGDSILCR
mut p53 react: re-activators of the mutant p53 pathway | SW480 PUMA-promoter luciferase, p53 mutant reactivation | activation, % at 9.98 µM | 28,000 tested, 1.5% active | AID 624151; in the data active = activation above about 52%
The depositor's hits bear a star.

What do the screens show for `Cc1noc(C)c1S(=O)(=O)Nc1ccc2c(c1)CC(=O)N([C@H](C)CO)C[C@@H](C)[C@@H](CN(C)CC1CCCCC1)O2`?
mut p53 react: -1

Results for C[C@H]1CN([C@@H](C)CO)C(=O)c2cc(C#Cc3cccnc3)cnc2O[C@@H]1CN(C)C ?
ID4 binder: inactive

Results for Cc1ccc(NC(=O)COc2ccc3ccccc3c2Br)c([N+](=O)[O-])c1 ?
ID4 binder: inactive; mut p53 react: 64*

Results for COC(=O)c1c(-c2ccccc2)csc1NC(=O)c1cc(-c2cccnc2)nc2ccccc12 ?
ID4 binder: inactive; mut p53 react: -8

Results for CNC[C@H]1Oc2ccc(NS(=O)(=O)c3cccs3)cc2CC(=O)N([C@H](C)CO)C[C@@H]1C ?
ID4 binder: active; mut p53 react: 2

Results for CC(=O)c1ccc(-n2c(CCC(=O)O)ccc2-c2ccc(F)cc2)cc1 ?
ID4 binder: inactive; mut p53 react: 2

Results for CCn1nccc1C(=O)Nc1nc2ccccc2n1CCN1CCCCC1 ?
ID4 binder: inactive; mut p53 react: -2

How did CC(C)C#Cc1cnc2c(c1)C(=O)N([C@@H](C)CO)C[C@H](C)[C@@H](CN(C)C(=O)c1cccnc1)O2 do in these assays?
ID4 binder: inactive; mut p53 react: 12

How did CN(C)C(CC(=O)Nc1cccc(Cl)c1Cl)C(=O)O (stereo unspecified) do in these assays?
ID4 binder: inactive; mut p53 react: -4

What do the screens show for `CC(=O)Nc1ccc(-n2c(CCC(=O)O)ccc2-c2ccc(C)cc2)cc1`?
ID4 binder: active; mut p53 react: -2

Results for C[C@@H]1CN([C@@H](C)CO)C(=O)c2cc(NC(=O)Nc3ccccc3)ccc2O[C@@H]1CN(C)C(=O)Nc1ccc(C(F)(F)F)cc1 ?
ID4 binder: inactive; mut p53 react: -15

What do the screens show for `c1ccc2c(c1)[nH]c1nc(SCCN3CCCCC3)nnc12`?
ID4 binder: inactive; mut p53 react: 9

What do the screens show for `CNC[C@@H]1Oc2ccc(NS(=O)(=O)c3ccccc3)cc2CC(=O)N([C@@H](C)CO)C[C@H]1C`?
ID4 binder: active; mut p53 react: 4

What do the screens show for `CC(C)(C)c1ccc(C(=O)NCCNc2ccccc2[N+](=O)[O-])cc1`?
ID4 binder: inactive; mut p53 react: 114*

What do the screens show for `C[C@H]1CCCCO[C@H](CN(C)C(=O)Nc2ccccc2)[C@@H](C)CN([C@@H](C)CO)C(=O)c2cc(NS(C)(=O)=O)ccc2O1`?
ID4 binder: inactive; mut p53 react: 18

What do the screens show for `CN(C)CCCCCCNC(=O)[C@H]1C[C@H]2C(=O)N3CCC[C@H]3C(=O)N2[C@H]1c1cccc(OCCO)c1`?
ID4 binder: active

Results for Cc1ccc(C(=O)Nc2cccc(OC(=O)c3cc(S(=O)(=O)N4CCCCC4)ccc3Cl)c2)cc1 ?
ID4 binder: active; mut p53 react: 1

What do the screens show for `Cc1cccc(C)c1OCC(=O)Nc1cccc(NC(=O)c2ccco2)c1`?
ID4 binder: inactive; mut p53 react: 5

What do the screens show for `CCOc1ccc(N2C(=O)CC(Sc3nc(O)c(CC)c(=O)[nH]3)C2=O)cc1` (stereo unspecified)?
ID4 binder: active; mut p53 react: -3

Results for CNC[C@H]1Oc2ccc(NC(=O)Cc3cn(C)c4ccccc34)cc2CC(=O)N([C@@H](C)CO)C[C@@H]1C ?
ID4 binder: inactive; mut p53 react: -2

How did N#Cc1ccc(NC(=O)CSc2nnnn2-c2ccccc2)cc1 do in these assays?
ID4 binder: inactive; mut p53 react: -6

How did C[C@@H]1CCCCO[C@H](CN(C)S(=O)(=O)c2cn(C)cn2)[C@H](C)CN([C@H](C)CO)C(=O)c2cc(NS(C)(=O)=O)ccc2O1 do in these assays?
ID4 binder: active; mut p53 react: -1

What do the screens show for `Cc1noc(C)c1S(=O)(=O)Nc1ccc2c(c1)C(=O)N([C@@H](C)CO)C[C@@H](C)[C@H](CN(C)C(=O)CCC(F)(F)F)OCCCC[C@@H](C)O2`?
ID4 binder: inactive; mut p53 react: 2

What do the screens show for `O=C(O)CCc1nn2c3ccccc3n(CCN3CCCCC3)c2nc1=O`?
ID4 binder: active; mut p53 react: -29

What do the screens show for `Cc1c(Cl)cccc1NC(=O)CN1CCC(C(N)=O)(N2CCCCC2)CC1`?
ID4 binder: inactive; mut p53 react: -5

What do the screens show for `Cc1cc(=O)oc2cc(NC(=S)NCc3cccnc3)ccc12`?
ID4 binder: active; mut p53 react: 75*

What do the screens show for `Cc1cc(OCC(=O)Nc2cccc(-c3nc4ccccc4o3)c2C)cc(C)c1Cl`?
ID4 binder: inactive; mut p53 react: -4

Results for COc1ccc(NC(=O)CCN2C(=O)c3ccccc3C2=O)c([N+](=O)[O-])c1 ?
ID4 binder: inactive; mut p53 react: 0

Results for C[C@@H]1CN([C@H](C)CO)C(=O)c2cccc(NS(C)(=O)=O)c2O[C@H]1CN(C)S(=O)(=O)c1ccccc1 ?
mut p53 react: 5

Results for Cc1cc(C)cc(OCC(=O)Nc2cccc(-c3nnc(-c4ccco4)o3)c2)c1 ?
ID4 binder: inactive; mut p53 react: 42

Results for O=C(O)c1cc(NC(=O)C2CC=CCC2C(=O)O)ccc1Cl (stereo unspecified) ?
ID4 binder: active; mut p53 react: 4

How did COCCOC(=O)N1C(=O)[C@@]2(c3cc(C#CCNC(N)=O)ccc31)[C@H](c1ccccc1OCCO)N1[C@H](c3ccccc3)[C@H](c3ccccc3)OC(=O)[C@H]1[C@@H]2C(N)=O do in these assays?
ID4 binder: inactive

Results for O=C(COc1ccc(I)cc1)Nc1cccc(-c2nnc(-c3ccco3)o2)c1 ?
ID4 binder: inactive; mut p53 react: 79*

What do the screens show for `CNC[C@@H]1Oc2ccc(NS(=O)(=O)c3cccs3)cc2CC(=O)N([C@H](C)CO)C[C@@H]1C`?
ID4 binder: inactive; mut p53 react: -3

How did Cc1cc(C)cc(OCC(=O)Nc2cc(-c3nc4ccc(C)cc4o3)ccc2C)c1 do in these assays?
ID4 binder: inactive; mut p53 react: -16

What do the screens show for `NS(=O)(=O)c1ccc(NC(=O)CN2CCN(Cc3ccccc3)CC2)cc1`?
ID4 binder: active; mut p53 react: 3

Results for CCc1c(C)sc(NC(=O)c2cc(-c3ccccn3)nc3c(C)cccc23)c1C(=O)N1CCCCC1 ?
ID4 binder: inactive; mut p53 react: -15

Results for C[C@@H]1CCCCO[C@@H](CN(C)C)[C@H](C)CN([C@@H](C)CO)C(=O)c2cc(NS(=O)(=O)c3ccc(Cl)cc3)ccc2O1 ?
ID4 binder: inactive; mut p53 react: -1

Results for COc1cc2nccc(Oc3ccc(NC(=O)Nc4ccc(F)cc4F)c(F)c3)c2cc1OC ?
ID4 binder: active; mut p53 react: -62

How did C[C@H](CO)N1C[C@H](C)[C@@H](CN(C)Cc2cncnc2)Oc2ncc(C#Cc3ccccn3)cc2C1=O do in these assays?
ID4 binder: active; mut p53 react: 8

How did Cc1ccccc1OCC(=O)Nc1cccc(C(=O)O)c1 do in these assays?
ID4 binder: inactive; mut p53 react: -93

What do the screens show for `Cc1sc(NC(=S)NC(=O)Cc2cccc3ccccc23)c(C(N)=O)c1C`?
ID4 binder: inactive; mut p53 react: 0

How did CNC[C@@H]1OCCCC[C@@H](C)Oc2ccc(NC(=O)Nc3cccc4ccccc34)cc2C(=O)N([C@H](C)CO)C[C@@H]1C do in these assays?
ID4 binder: inactive; mut p53 react: -3
